Results published in PubChem BioAssay (NCATS).
Records with an inconclusive call do not appear. The source made the active and inactive calls. Calls follow the shape of the dose curve; as a rule, active = well fitted inhibition curve with a large enough effect; inconclusive = small, poorly fitted or top-dose-only effect; inactive = flat fitted curve, though single readings scatter.

Tests used:
Assay in all cases: qHTS profiling for inhibitors of Plasmodium falciparum proliferation (AID 504749); also: nearly all actives have a fitted effect of over 60% in size
CP252 = details: P. falciparum in erythrocytes, SYBR Green DNA, 72 h; series mostly up to 12.8 µM
How it was run: (§1)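 P. falciparum-infected erythrocytes (0.3% parasitemia, 2.5% hematocrit) incubated with compound 72 h at 37 C, 5% CO2. Parasite DNA detected by SYBR Green after lysis, overnight at room temperature; normalised to 0.29 uM artemisinin and DMSO.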

CP256 = details: P. falciparum in erythrocytes, SYBR Green DNA, 72 h; series mostly up to 12.8 µM
How it was run: as §1

CP260 = details: P. falciparum in erythrocytes, SYBR Green DNA, 72 h; series mostly up to 12.8 µM
How it was run: as §1

CP262 = details: P. falciparum in erythrocytes, SYBR Green DNA, 72 h; series mostly up to 12.8 µM
How it was run: as §1

CP265 = details: P. falciparum in erythrocytes, SYBR Green DNA, 72 h; series mostly up to 12.8 µM
How it was run: as §1

CP266 = details: P. falciparum in erythrocytes, SYBR Green DNA, 72 h; series mostly up to 28.7 µM
How it was run: as §1

CP268 = details: P. falciparum in erythrocytes, SYBR Green DNA, 72 h; series mostly up to 12.8 µM
How it was run: as §1

CP269 = details: P. falciparum in erythrocytes, SYBR Green DNA, 72 h; series mostly up to 12.8 µM
How it was run: as §1

CP286 = details: P. falciparum in erythrocytes, SYBR Green DNA, 72 h; series mostly up to 12.8 µM
How it was run: as §1

CP291 = details: P. falciparum in erythrocytes, SYBR Green DNA, 72 h; series mostly up to 12.8 µM
How it was run: as §1

CP297 = details: P. falciparum in erythrocytes, SYBR Green DNA, 72 h; series mostly up to 12.8 µM
How it was run: as §1

CP305 = details: P. falciparum in erythrocytes, SYBR Green DNA, 72 h; series mostly up to 12.8 µM
How it was run: as §1

CP315 = details: P. falciparum in erythrocytes, SYBR Green DNA, 72 h; series mostly up to 12.8 µM
How it was run: as §1

CP325 = details: P. falciparum in erythrocytes, SYBR Green DNA, 72 h; series mostly up to 12.8 µM
How it was run: as §1

CP329 = details: P. falciparum in erythrocytes, SYBR Green DNA, 72 h; series mostly up to 12.8 µM
How it was run: as §1

CP335 = details: P. falciparum in erythrocytes, SYBR Green DNA, 72 h; series mostly up to 12.8 µM
How it was run: as §1

DFO2036 = details: P. falciparum in erythrocytes, SYBR Green DNA, 72 h; series mostly up to 12.8 µM
How it was run: as §1

DIV14 = details: P. falciparum in erythrocytes, SYBR Green DNA, 72 h; series mostly up to 12.8 µM
How it was run: as §1

DIV30 = details: P. falciparum in erythrocytes, SYBR Green DNA, 72 h; series mostly up to 12.8 µM
How it was run: as §1

Dd2 = details: P. falciparum in erythrocytes, SYBR Green DNA, 72 h; series mostly up to 12.8 µM
How it was run: as §1

ECU = details: P. falciparum in erythrocytes, SYBR Green DNA, 72 h; series mostly up to 12.8 µM
How it was run: as §1

FAB9 = details: P. falciparum in erythrocytes, SYBR Green DNA, 72 h; series mostly up to 12.8 µM
How it was run: as §1

GB4 = details: P. falciparum in erythrocytes, SYBR Green DNA, 72 h; series mostly up to 12.8 µM
How it was run: as §1

HB3 = details: P. falciparum in erythrocytes, SYBR Green DNA, 72 h; series mostly up to 12.8 µM
How it was run: as §1

ICS = details: P. falciparum in erythrocytes, SYBR Green DNA, 72 h; series mostly up to 12.8 µM
How it was run: as §1

JCK = details: P. falciparum in erythrocytes, SYBR Green DNA, 72 h; series mostly up to 12.8 µM
How it was run: as §1

N140 = details: P. falciparum in erythrocytes, SYBR Green DNA, 72 h; series mostly up to 12.8 µM
How it was run: as §1

P93_24 = details: P. falciparum in erythrocytes, SYBR Green DNA, 72 h; series mostly up to 12.8 µM
How it was run: as §1

P94_40 = details: P. falciparum in erythrocytes, SYBR Green DNA, 72 h; series mostly up to 12.8 µM
How it was run: as §1

PAD = details: P. falciparum in erythrocytes, SYBR Green DNA, 72 h; series mostly up to 12.8 µM
How it was run: as §1

PC15 = details: P. falciparum in erythrocytes, SYBR Green DNA, 72 h; series mostly up to 12.8 µM
How it was run: as §1

PC26 = details: P. falciparum in erythrocytes, SYBR Green DNA, 72 h; series mostly up to 12.8 µM
How it was run: as §1

PC49 = details: P. falciparum in erythrocytes, SYBR Green DNA, 72 h; series mostly up to 12.8 µM
How it was run: as §1

SC27B = details: P. falciparum in erythrocytes, SYBR Green DNA, 72 h; series mostly up to 12.8 µM
How it was run: as §1

TAB109 = details: P. falciparum in erythrocytes, SYBR Green DNA, 72 h; series mostly up to 12.8 µM
How it was run: as §1

TAB113 = details: P. falciparum in erythrocytes, SYBR Green DNA, 72 h; series mostly up to 12.8 µM
How it was run: as §1

TAB165 = details: P. falciparum in erythrocytes, SYBR Green DNA, 72 h; series mostly up to 12.8 µM
How it was run: as §1

W2 = details: P. falciparum in erythrocytes, SYBR Green DNA, 72 h; series mostly up to 12.8 µM
How it was run: as §1

Measured: Potency

NC(N)=NC[C@@H]1COC2(CCCCC2)O1
inactive: all assays above
